# Measured values taken from PubChem BioAssay.
# Values joined by “and” are separate entries in the source; they are usually repeats but may differ in a detail not shown here. Equal values may be shown once. Active and inactive are the calls of the source.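 The calls were made as follows, unless noted: active = thallium flux through the channel raised or lowered by more than 3 SD from vehicle-only wells, actives on both sides; inactive = the rest.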
# How the values were obtained:
# [1] = stimulators of nuclear beta-catenin in C2C12, primary screen, imaging, WNT3A-conditioned medium, mouse C2C12, NPC library (AID 1117326; in the data active = nuclear beta-catenin stimulation mostly above about 4.2%, no sharp cut-off; inactive = mostly below about 10%); conditions: stronger effect = higher value
# [2] = stimulators of insulin release from INS-1E, primary screen, cell-based, 5 mM glucose, NPC library (AID 1117329;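 active = compound raises insulin release from rat beta cells at 5 mM glucose, no numeric limit stated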); conditions: rat INS-1E insulin secretion, at 10 µM, stronger effect = higher value
# [3] = growth inhibition of GSK3B-pretreated HCT116 cells – cell-based, CellTiter-Glo, 0.2 to 20 µM (AID 1117336;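 active = compounds lowering colon cancer cell viability after pretreatment blocking the GSK3B kinase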); conditions: HCT116 viability after GSK3B inhibitor, at 20 µM, stronger effect = higher value
# [4] = inhibition of endothelial tube formation, primary screen, imaging, VEGF stimulated, CD31 staining, tube area, NPC library (AID 1117340;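 active = compound that reduces growth-factor-driven endothelial tube area in a mixed cell culture, no cutoff stated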); conditions: VEGF-stimulated ADSC/ECFC co-culture, at 10 µM, stronger effect = higher value
# [5] = glucagon-like peptide 1 release enhancers, primary assay, NCI-H716 cell line, NPC library (AID 1117341;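 active = compound raises GLP1 secretion from the human gut endocrine cells, with no numeric limit stated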); conditions: NCI-H716 cells, at 10 µM, stronger effect = higher value
# [6] = HCT116 colon cancer cell growth inhibition, primary screen, CellTiter-Glo luminescence, NPC library (AID 1117342;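 active = compounds that lower survival of HCT116 colon cancer cells in the luminescence readout, no numeric limit stated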); conditions: at 20 µM (top of the series)
# [7] = CellTiter-Glo luminescent readout of SW480 viability loss, NPC library primary (AID 1117343;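 active = compounds that lower viability of the colon cancer cells in the luminescence readout, with no numeric limit stated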); conditions: CellTiter-Glo luminescence; at 20 µM (top of the series)
# [8] = decreased DLD-1 cellular survival, CellTiter-Glo luminescent readout, NPC compound collection, primary HTS (AID 1117346;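 active = compounds that lower survival of DLD-1 colon cancer cells in the luminescence readout, no cutoff given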); conditions: DLD-1 viability, CellTiter-Glo luminescence; at 20 µM (top of the series)
# [9] = molecular target: 6-phosphogluconate dehydrogenase, decarboxylating (Homo sapiens) (UniProt P52209); test: 6PGD enzyme inhibitors, primary screen, biochemical, human, recombinant enzyme, NADPH absorbance (AID 1159550;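 active = at least 20% inhibition of 6-phosphogluconate dehydrogenase activity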); conditions: recombinant 6PGD, NADPH absorbance 341 nm; at 10 µM; stronger effect = higher value
# [10] = differential killing of epithelial or mesenchymal cells, primary screen, imaging, PC-3E GFP, TEM4-18 mCherry, co-culture (AID 1345086;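 active = compounds killing one labelled cell type while sparing the other, by normalised counts and ratio limits, not self-fluorescent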;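 as to all read-outs here: cells exposed to compound for 72 h before imaging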;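 as to red/green cell ratio (normalised): normalised mesenchymal count divided by normalised epithelial count so high means epithelial killing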); conditions: imaging cell counts, at 1 µM; for red/green cell ratio (normalised): actives lie on both sides, counts scaled to control wells, 1 = unselective
# [11] = survival rescue of mitochondrial mutant cells in low glucose, primary screen, MELAS cybrids, Rieske KO mouse fibroblasts, CellTiter-Glo (AID 1508586;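 active = mean z-score across replicates of 1.96 or higher in either the MELAS or the Rieske mutant cell line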;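 also: z relative to plate mean and SD of compound and empty wells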)
# F380Y = test: modulators of BK channel variants, profiling panel, selectivity assay, cell-based, U2OS BacMam, thallium flux, beta subunits (AID 1259406); conditions: at 30 µM;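 also: initial slope of Thallos dye fluorescence rise after thallium is added; log ratio against the mean of 0.3% DMSO vehicle wells on the same plate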
# F380Y/beta1 = test: as above; conditions: at 30 µM
# F380Y/beta2Delta = test: as above; conditions: at 30 µM
# F380Y/beta4 = test: as above; conditions: at 30 µM
# [12] = molecular target: Calcium-activated potassium channel subunit alpha-1 (Homo sapiens) + Leucine-rich repeat-containing protein 26 (Homo sapiens) (UniProt Q12791+Q2I0M4); test: as above; conditions: F380Y/Slo1WT/gamma1, at 30 µM
# R275C = test: as above; conditions: at 30 µM
# R275C/beta1 = test: as above; conditions: at 30 µM
# [13] = sensitizers of A549 cells to miR-34 induction, primary screen, imaging, A549 dox-inducible miR-34, nuclei and caspase counts (AID 1347080;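 active = compounds whose cell count with miR-34 switched on is under 0.7 times the count with it off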); conditions: A549 miR-34 inducible, Hoechst nuclei count, 48 h
# [14] = measured here: epithelial PC-3E GFP cell survival
# [15] = measured here: mesenchymal TEM4-18 mCherry cell survival
# [16] = MELAS cybrid survival, CellTiter-Glo 48 h, stronger effect = higher value
# [17] = Rieske KO mouse fibroblast survival, CellTiter-Glo 72 h
# [18] = stronger effect = lower value, cell number ratio, induced over uninduced
# [19] = measured here: relative caspase fold change +Dox/-Dox
# [20] = measured here: total cells with miR-34 induction, stronger effect = lower value
# [21] = measured here: total cells without miR-34 induction
# Sequence of 6-phosphogluconate dehydrogenase, decarboxylating (Homo sapiens) (P52209 whole entry, looked up): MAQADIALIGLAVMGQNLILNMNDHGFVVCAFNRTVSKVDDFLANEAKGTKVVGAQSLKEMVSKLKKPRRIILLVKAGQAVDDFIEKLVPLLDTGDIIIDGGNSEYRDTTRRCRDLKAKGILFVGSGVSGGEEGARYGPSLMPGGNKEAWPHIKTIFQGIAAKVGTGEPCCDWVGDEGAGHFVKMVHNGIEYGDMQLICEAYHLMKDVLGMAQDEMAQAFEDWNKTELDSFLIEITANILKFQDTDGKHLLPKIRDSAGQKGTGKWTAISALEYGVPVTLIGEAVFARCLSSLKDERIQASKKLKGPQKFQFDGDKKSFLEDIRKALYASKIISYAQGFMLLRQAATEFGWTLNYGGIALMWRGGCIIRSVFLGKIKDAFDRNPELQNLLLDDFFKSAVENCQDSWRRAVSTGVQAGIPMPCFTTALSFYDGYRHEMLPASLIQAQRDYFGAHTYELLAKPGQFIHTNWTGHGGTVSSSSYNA
# Sequence of Calcium-activated potassium channel subunit alpha-1 (Homo sapiens) + Leucine-rich repeat-containing protein 26 (Homo sapiens) (Q2I0M4 whole entry, looked up, one chain of several): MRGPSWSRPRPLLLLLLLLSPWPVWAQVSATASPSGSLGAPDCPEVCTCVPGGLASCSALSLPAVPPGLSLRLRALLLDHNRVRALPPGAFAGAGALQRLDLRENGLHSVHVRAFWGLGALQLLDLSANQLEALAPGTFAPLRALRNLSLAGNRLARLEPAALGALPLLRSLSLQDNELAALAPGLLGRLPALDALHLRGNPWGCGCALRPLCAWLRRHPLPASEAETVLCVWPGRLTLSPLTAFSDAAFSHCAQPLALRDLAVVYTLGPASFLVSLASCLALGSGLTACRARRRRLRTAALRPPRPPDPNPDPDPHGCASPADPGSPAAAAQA
smiles,measurement,setting,value
CN=C(NC#N)NCCSCc1nc[nH]c1C,nuclear beta-catenin stimulation,[1]; at 10 µM,0.2% (inactive)
same,nuclear beta-catenin stimulation,"[1]; stimulation, at 2 µM",-1.1%
same,insulin secretion stimulation,[2],1.3% (inactive)
same,viability decrease,[3],10.8% (inactive)
same,tube area decrease,[4],-5.8% (inactive)
same,GLP1 secretion stimulation,[5],-0.3% (inactive)
same,inhibition of viability,[6],8.17% (inactive)
same,viability decrease (inhibition),[7],36.9% (inactive)
same,viability decrease (inhibition),[8],1.2% (inactive)
same,inhibition,[9],-10.7% (inactive)
same,red/green cell ratio (normalised),[10],1.04 (inactive)
same,normalised cell number,[10]; [14],1.01
same,normalised cell number,[10]; [15],1.05
same,z-score,[11]; [16],-0.132 (inactive) and 0.533 (inactive) and -0.0775 (inactive)
same,z-score,[11]; [17],-0.116 and -0.0466 and 0.0997
same,log fold change Tl+ flux,F380Y,0.0123 (inactive)
same,log fold change Tl+ flux,F380Y/beta1,0.0381 (inactive)
same,log fold change Tl+ flux,F380Y/beta2Delta,-0.0232 (inactive)
same,log fold change Tl+ flux,F380Y/beta4,0.031 (inactive)
same,log fold change Tl+ flux,[12],0.0464 (inactive)
same,log fold change Tl+ flux,R275C,0.00692 (inactive)
same,log fold change Tl+ flux,R275C/beta1,-0.0361 (inactive)
CCCCNc1cc(C(=O)O)cc(S(N)(=O)=O)c1Oc1ccccc1,nuclear beta-catenin stimulation,[1]; at 10 µM,0.1% (inactive)
same,nuclear beta-catenin stimulation,"[1]; stimulation, at 2 µM",-0.1%
same,insulin secretion stimulation,[2],-0.7% (inactive)
same,viability decrease,[3],-57% (inactive)
same,tube area decrease,[4],3.7% (inactive)
same,GLP1 secretion stimulation,[5],-2.2% (inactive)
same,inhibition of viability,[6],2.63% (inactive)
same,viability decrease (inhibition),[7],2.4% (inactive)
same,viability decrease (inhibition),[8],-4.2% (inactive)
same,inhibition,[9],0% (inactive)
same,red/green cell ratio (normalised),[10],0.96 (inactive)
same,normalised cell number,[10]; [14],1.1
same,normalised cell number,[10]; [15],1.05
same,z-score,[11]; [16],-0.34 (inactive) and 0.797 (inactive) and -0.227 (inactive)
same,z-score,[11]; [17],-0.392 and -0.0528 and -1.25
same,log fold change Tl+ flux,F380Y,0.0239 (inactive)
same,log fold change Tl+ flux,F380Y/beta1,-0.0436 (inactive)
same,log fold change Tl+ flux,F380Y/beta2Delta,-0.0452 (inactive)
same,log fold change Tl+ flux,F380Y/beta4,-0.00421 (inactive)
same,log fold change Tl+ flux,[12],-0.0253 (inactive)
same,log fold change Tl+ flux,R275C,-0.00799 (inactive)
same,log fold change Tl+ flux,R275C/beta1,0.0319 (inactive)
NCCc1ccc(O)c(O)c1,nuclear beta-catenin stimulation,[1]; at 10 µM,1.1% (inactive)
same,nuclear beta-catenin stimulation,"[1]; stimulation, at 2 µM",0.8%
same,insulin secretion stimulation,[2],-3% (inactive)
same,viability decrease,[3],22.9% (inactive)
same,tube area decrease,[4],37.7% (inactive)
same,GLP1 secretion stimulation,[5],-0.9% (inactive)
same,inhibition of viability,[6],-9.7% (inactive)
same,viability decrease (inhibition),[7],79.9% (active)
same,viability decrease (inhibition),[8],11.6% (inactive)
same,inhibition,[9],-4.79% (inactive)
same,red/green cell ratio (normalised),[10],1.02 (inactive) and 0.85 (inactive)
same,normalised cell number,[10]; [14],1.41 and 1.02
same,normalised cell number,[10]; [15],1.44 and 0.87
same,z-score,[11]; [16],-0.31 (inactive) and 0.319 (inactive)
same,z-score,[11]; [17],0.135 and -0.219
same,log fold change Tl+ flux,F380Y,0.0174 (inactive)
same,log fold change Tl+ flux,F380Y/beta1,0.0356 (inactive)
same,log fold change Tl+ flux,F380Y/beta2Delta,0.0459 (inactive)
same,log fold change Tl+ flux,F380Y/beta4,0.00195 (inactive)
same,log fold change Tl+ flux,[12],-0.0022 (inactive)
same,log fold change Tl+ flux,R275C,0.00996 (inactive)
same,log fold change Tl+ flux,R275C/beta1,-0.0871 (inactive)
CC(=O)CC(c1ccccc1)c1c(O)c2ccccc2oc1=O (stereo not given),nuclear beta-catenin stimulation,[1]; at 10 µM,3.2% (inactive)
same,nuclear beta-catenin stimulation,"[1]; stimulation, at 2 µM",0.2%
same,insulin secretion stimulation,[2],0.2% (inactive)
same,viability decrease,[3],-5.05% (inactive)
same,tube area decrease,[4],-0.7% (inactive)
same,GLP1 secretion stimulation,[5],3.5% (inactive)
same,inhibition of viability,[6],-17.8% (inactive)
same,viability decrease (inhibition),[7],32.5% (inactive)
same,viability decrease (inhibition),[8],7% (inactive)
same,inhibition,[9],6.78% (inactive)
same,red/green cell ratio (normalised),[10],0.98 (inactive)
same,normalised cell number,[10]; [14],1.05
same,normalised cell number,[10]; [15],1.02
same,fold change,[13]; [18],0.928 (inactive) and 0.882 (inactive) and 0.918 (inactive)
same,fold change,[13]; [19],1.54 and 1.82 and 3.53
same,cell count,[13]; [20],10300 and 5280 and 12200
same,cell count,[13]; [21],11100 and 5980 and 13300
same,z-score,[11]; [16],-0.697 (inactive)
same,z-score,[11]; [17],-0.222
same,log fold change Tl+ flux,F380Y,-0.00266 (inactive)
same,log fold change Tl+ flux,F380Y/beta1,-0.0341 (inactive)
same,log fold change Tl+ flux,F380Y/beta2Delta,0.0322 (inactive)
same,log fold change Tl+ flux,F380Y/beta4,0.0212 (inactive)
same,log fold change Tl+ flux,[12],-0.00524 (inactive)
same,log fold change Tl+ flux,R275C,0.00879 (inactive)
same,log fold change Tl+ flux,R275C/beta1,-0.0262 (inactive)
CCOC(=O)C1=C(C)NC(C)=C(C(=O)OC)C1c1cccc([N+](=O)[O-])c1 (stereo not given),nuclear beta-catenin stimulation,[1]; at 10 µM,-0.1% (inactive)
same,nuclear beta-catenin stimulation,"[1]; stimulation, at 2 µM",1.2%
same,insulin secretion stimulation,[2],2.2% (inactive)
same,viability decrease,[3],58.2% (active)
same,tube area decrease,[4],23.7% (inactive)
same,GLP1 secretion stimulation,[5],-0.6% (inactive)
same,inhibition of viability,[6],75.7% (active)
same,viability decrease (inhibition),[7],52.4% (active)
same,viability decrease (inhibition),[8],40.9% (inactive)
same,inhibition,[9],2.14% (inactive)
same,red/green cell ratio (normalised),[10],1.19 (inactive)
same,normalised cell number,[10]; [14],1.11
same,normalised cell number,[10]; [15],1.31
same,z-score,[11]; [16],-0.48 (inactive) and 1.38 (inactive) and -0.0841 (inactive)
same,z-score,[11]; [17],0.0141 and 0.8 and 0.442
same,log fold change Tl+ flux,F380Y,0.00482 (inactive)
same,log fold change Tl+ flux,F380Y/beta1,-0.0255 (inactive)
same,log fold change Tl+ flux,F380Y/beta2Delta,-0.0689 (inactive)
same,log fold change Tl+ flux,F380Y/beta4,-0.0639 (inactive)
same,log fold change Tl+ flux,[12],0.00177 (inactive)
same,log fold change Tl+ flux,R275C,0.0204 (inactive)
same,log fold change Tl+ flux,R275C/beta1,0.00401 (inactive)
COc1c(N2CCNC(C)C2)c(F)cc2c(=O)c(C(=O)O)cn(C3CC3)c12 (stereo not given),nuclear beta-catenin stimulation,[1]; at 10 µM,0.7% (inactive)
same,nuclear beta-catenin stimulation,"[1]; stimulation, at 2 µM",2.5%
same,insulin secretion stimulation,[2],-1.15% (inactive)
same,viability decrease,[3],6.2% (inactive)
same,tube area decrease,[4],-12.3% (inactive)
same,GLP1 secretion stimulation,[5],-2.4% (inactive)
same,inhibition of viability,[6],25.9% (inactive)
same,viability decrease (inhibition),[7],-16.2% (inactive)
same,viability decrease (inhibition),[8],-9.8% (inactive)
same,inhibition,[9],-4.88% (inactive)
same,red/green cell ratio (normalised),[10],0.98 (inactive) and 0.92 (inactive)
same,normalised cell number,[10]; [14],1.12 and 1.14
same,normalised cell number,[10]; [15],1.11 and 1.05
same,fold change,[13]; [18],0.968 (inactive) and 0.875 (inactive)
same,fold change,[13]; [19],1.74 and 1.47 and 1.16
same,cell count,[13]; [20],10600 and 11400 and 9660
same,cell count,[13]; [21],10900 and 13100 and 11000
same,z-score,[11]; [16],0.506 (inactive) and 0.393 (inactive)
same,z-score,[11]; [17],-0.687 and -0.598
same,log fold change Tl+ flux,F380Y,-0.00177 (inactive)
same,log fold change Tl+ flux,F380Y/beta1,-0.0535 (inactive)
same,log fold change Tl+ flux,F380Y/beta2Delta,-0.045 (inactive)
same,log fold change Tl+ flux,F380Y/beta4,-0.0127 (inactive)
same,log fold change Tl+ flux,[12],0.0449 (inactive)
same,log fold change Tl+ flux,R275C,-0.0278 (inactive)
same,log fold change Tl+ flux,R275C/beta1,0.0168 (inactive)
